Values without a mark were called inactive. Activity calls are given as the source filed them. Rule as the data show it, unless noted: active = inhibition above about 30%; inactive = the rest.
What was measured:
[1] = biological target: Nuclear receptor coactivator 3 (Homo sapiens) (UniProt Q9Y6Q9); assay: SRC3 coactivator transcriptional activity inhibitors, confirmation, cell-based, luminescence, quadruplicate (AID 588792;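 active = mean inhibition over 43.08%, the solvent-only control mean plus 3 SD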;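 also: 0% = DMSO treated cells and 100% = gossypol at 36 µM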); conditions: HEK293 GAL4-SRC3 luciferase reporter, at 3.6 µM, hits give high values
Sequence of Nuclear receptor coactivator 3 (Homo sapiens) (Q9Y6Q9 whole entry, looked up, the tested form may be a part): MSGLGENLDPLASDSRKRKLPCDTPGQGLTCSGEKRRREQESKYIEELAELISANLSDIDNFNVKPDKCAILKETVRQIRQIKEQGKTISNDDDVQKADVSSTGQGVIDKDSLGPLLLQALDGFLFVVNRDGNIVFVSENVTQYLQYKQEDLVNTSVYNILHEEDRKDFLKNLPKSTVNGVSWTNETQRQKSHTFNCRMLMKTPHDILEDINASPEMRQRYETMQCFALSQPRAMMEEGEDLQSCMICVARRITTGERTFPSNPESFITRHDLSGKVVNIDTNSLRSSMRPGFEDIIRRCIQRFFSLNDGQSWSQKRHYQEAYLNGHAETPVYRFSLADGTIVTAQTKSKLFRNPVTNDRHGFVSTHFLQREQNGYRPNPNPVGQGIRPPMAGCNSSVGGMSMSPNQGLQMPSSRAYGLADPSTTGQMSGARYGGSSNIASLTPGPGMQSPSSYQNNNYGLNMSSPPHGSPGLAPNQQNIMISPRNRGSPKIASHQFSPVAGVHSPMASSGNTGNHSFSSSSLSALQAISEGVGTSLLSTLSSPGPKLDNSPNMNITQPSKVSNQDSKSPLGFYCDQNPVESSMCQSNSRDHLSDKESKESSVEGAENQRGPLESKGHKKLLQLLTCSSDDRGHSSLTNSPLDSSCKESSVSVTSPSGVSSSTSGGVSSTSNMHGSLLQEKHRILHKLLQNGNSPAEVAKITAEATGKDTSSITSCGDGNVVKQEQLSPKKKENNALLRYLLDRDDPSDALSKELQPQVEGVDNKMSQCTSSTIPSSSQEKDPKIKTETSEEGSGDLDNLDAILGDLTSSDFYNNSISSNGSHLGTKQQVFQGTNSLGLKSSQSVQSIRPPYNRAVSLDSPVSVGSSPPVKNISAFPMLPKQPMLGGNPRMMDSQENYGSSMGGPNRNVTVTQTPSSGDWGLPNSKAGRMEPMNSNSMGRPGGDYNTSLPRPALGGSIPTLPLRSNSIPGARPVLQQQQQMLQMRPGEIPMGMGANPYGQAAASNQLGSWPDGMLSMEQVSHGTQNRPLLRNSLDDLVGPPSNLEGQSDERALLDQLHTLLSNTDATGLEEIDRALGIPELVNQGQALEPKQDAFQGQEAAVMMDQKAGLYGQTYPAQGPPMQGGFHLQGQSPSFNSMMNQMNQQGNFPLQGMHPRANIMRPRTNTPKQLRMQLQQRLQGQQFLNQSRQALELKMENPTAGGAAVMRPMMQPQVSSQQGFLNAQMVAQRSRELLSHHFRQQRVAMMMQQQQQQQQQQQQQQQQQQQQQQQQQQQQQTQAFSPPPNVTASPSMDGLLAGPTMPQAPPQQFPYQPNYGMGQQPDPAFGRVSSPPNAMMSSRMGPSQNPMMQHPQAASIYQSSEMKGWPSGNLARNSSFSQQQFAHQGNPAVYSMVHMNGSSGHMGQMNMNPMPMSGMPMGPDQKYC

[2] = system: transactivating tegument protein VP16 (Human herpesvirus 1), Gal4-VP16 luciferase reporter; assay: VP16 transactivation inhibitors, counter-screen for SRC3 inhibitor project, cell-based, luminescence, high throughput (AID 588794); conditions: mammalian cells, VP16-driven luciferase reporter luminescence; at 3.6 µM; hits give high values

CCOC(=O)CC/C(C)=N\N=C1\SC(CC(=O)O)C(=O)N1c1ccccc1 (stereo unspecified)
inhibition [1]: 0.21%
inhibition [2]: -4.68%

O=C(NNC1=Nc2ccccc2SC1)c1ccc(Cl)cc1
inhibition [1]: 24.6%
inhibition [2]: 5.18%

Cc1cc(C)nc(/N=C(\N)Nc2ccc(OCCC(C)C)cc2)n1
inhibition [1]: -1.86%
inhibition [2]: 23.4%

C=C(C)COc1ccc(-c2[nH]ncc2-c2ccc(OC)cc2)c(O)c1
inhibition [1]: 7.89%
inhibition [2]: 14.5%

CCOc1ccc(S(=O)(=O)N2CCN(C(=O)COc3ccc(Br)cc3)CC2)cc1
inhibition [1]: 14.4%
inhibition [2]: 14.7%

CC(C)(Sc1cc(C(C)(C)C)c(O)c(C(C)(C)C)c1)Sc1cc(C(C)(C)C)c(O)c(C(C)(C)C)c1
inhibition [1]: 15.9%
inhibition [2]: -0.87%

O=C(CCN1CCOCC1)N/N=C/c1cc(Br)cc(Br)c1O
inhibition [1]: 13.6%
inhibition [2]: 7.46%

c1ccc(NNC2=NCCCCC2)cc1
inhibition [1]: 1.28%
inhibition [2]: -9.77%

CN(C)S(=O)(=O)c1ccc(N2CCN(S(=O)(=O)c3ccc(F)cc3)CC2)c(Cl)c1
inhibition [1]: 41.9%
inhibition [2]: 28.5%

CC(=O)N1CCCc2cc(S(=O)(=O)N3CCCC(C(=O)NCc4ccc(Cl)cc4)C3)ccc21 (stereo unspecified)
inhibition [1]: 4.47%
inhibition [2]: 9.17%

CCCCCCCNC(=O)C1(CC2CC(c3ccc(Cl)cc3)=NO2)CCN(C(=O)c2cc(OCC)c(OCC)c(OCC)c2)CC1 (stereo unspecified)
inhibition [1]: 20.9%
inhibition [2]: 0.73%

O=C(c1ccc(S(=O)(=O)Nc2cccc(C(F)(F)F)c2)cc1)N1CCC1
inhibition [1]: -2.7%
inhibition [2]: -5.66%

Cc1cc(C)n(CCC(=O)N/N=C/c2ccccc2O)n1
inhibition [1]: 18%
inhibition [2]: 4.14%

O=C(Nc1nc(-c2ccc3c(c2)OCCO3)cs1)c1ccc(S(=O)(=O)N2CCCCC2)cc1
inhibition [1]: -0.44%
inhibition [2]: 32.6% (active)

Cc1nn(C)c(C)c1CN(C)C(=O)c1cnn2c1NC(c1ccccc1)CC2C(F)(F)F (stereo unspecified)
inhibition [1]: 21.2%
inhibition [2]: 3.17%

CC(=O)c1cccc(NC(=O)Nc2ccc3c(c2)N(C)C(=O)CS3)c1
inhibition [1]: 32.7%
inhibition [2]: 3.54%

CCC(=O)N1CCN(c2ccnc3cc(Cl)ccc23)CC1
inhibition [1]: 29.1%
inhibition [2]: 9.02%

COc1ccc2c(=O)c3c(=O)n(CCc4ccccc4)c(C(C)C)nc3oc2c1
inhibition [1]: 4.29%
inhibition [2]: 17.5%

Cc1ccccc1NC(=O)C(=Cc1ccc(C(=O)O)cc1)C(=O)Nc1ccccc1C
inhibition [1]: 27.8%
inhibition [2]: 43.2% (active)

COc1ccc(NC(=O)c2cc3c(-c4ccc(OC)c(OC)c4)nn(C)c3s2)cc1OC
inhibition [1]: 10.7%
inhibition [2]: 10.5%

Cc1ccc(N/C(N)=N/c2nc(C)cc(C)n2)cc1
inhibition [1]: -9.39%
inhibition [2]: -6.71%

COc1cc(NC(=O)C2CCN(S(=O)(=O)c3ccc(N4CCCC4=O)cc3)CC2)cc(OC)c1
inhibition [1]: 7.83%
inhibition [2]: 5.99%

O=C(Nc1cccc2ccccc12)OC1C=CS(=O)(=O)C1 (stereo unspecified)
inhibition [1]: 25.6%
inhibition [2]: 15.6%

O=C(NN=Cc1ccccc1O)c1cccc([N+](=O)[O-])c1
inhibition [1]: 52.8% (active)
inhibition [2]: 51.8% (active)

CCc1ccc(OCC(=O)NC(NC(=S)Nc2ccc(Cl)cc2)C(Cl)(Cl)Cl)cc1 (stereo unspecified)
inhibition [1]: -0.7%
inhibition [2]: 0.6%

CCc1nc2ccccc2c(=O)n1NCCc1ccccc1
inhibition [1]: -4.18%
inhibition [2]: 2.67%

CCN(CC)c1ccc(Nc2nc(N3CCOCC3)c3ccccc3n2)cc1
inhibition [1]: 4.45%
inhibition [2]: 20.2%

Cc1cc(C)n(Cc2ccc(NC(=O)c3ccc(COc4ccccc4Br)cc3)cc2)n1
inhibition [1]: -0.48%
inhibition [2]: 20.2%

O=C(N/N=C/c1cc(Cl)ccc1O)c1cccnc1
inhibition [1]: 15.7%
inhibition [2]: 41.4% (active)

CC#CC[N+](C)(C)CCCCCCCCCC
inhibition [1]: 4.4%
inhibition [2]: 16.9%

O=C(N/N=C\c1cc(Br)ccc1O)c1ccc(S(=O)(=O)N2CCCCC2)cc1
inhibition [1]: 72.3% (active)
inhibition [2]: 74.8% (active)

CCOc1cccc(/C=N/NC(=O)c2cc(-c3cccn3C)n[nH]2)c1O
inhibition [1]: 26%
inhibition [2]: 40% (active)

CCOC(=O)c1cnc(SC2CC(=O)N(c3cccc(OC)c3)C2=O)nc1N (stereo unspecified)
inhibition [1]: 9.15%
inhibition [2]: 6.73%
